{"source": "the OligoGym collection"}
{"target": "SLC7A13", "test": "pooled miR-30 sensor sort-seq; sequence = guide strand", "settings": "shRNA"}
{"sequence": "ATCATTAATAATATAGACCATA", "sensor-assay potency score (higher = more potent)": -1.16}
{"sequence": "TTATCAGGAACACTACTCCAGT", "sensor-assay potency score (higher = more potent)": -0.614}
{"sequence": "TATGCCAACACACCTTTGGGGG", "sensor-assay potency score (higher = more potent)": -0.996}
{"sequence": "TAATTGTAAATAGCAAGTCATC", "sensor-assay potency score (higher = more potent)": -1.71}
{"sequence": "TTAATAAGCAAAAAACTTGTGC", "sensor-assay potency score (higher = more potent)": -0.255}
{"sequence": "TTCAGCATCAAAAGCATTCTGA", "sensor-assay potency score (higher = more potent)": -0.117}
{"sequence": "TAATCCGCTGAGAACTAACAGA", "sensor-assay potency score (higher = more potent)": -0.752}
{"sequence": "TAGTATTGAGCTCCACTGCATG", "sensor-assay potency score (higher = more potent)": -1}
{"sequence": "ATATAGACCATAATGAACCCGT", "sensor-assay potency score (higher = more potent)": -0.357}
{"sequence": "TAAATAAACTACAGTCACCAGA", "sensor-assay potency score (higher = more potent)": -0.342}
{"sequence": "AAATCGTTCTACATTCTCCTTT", "sensor-assay potency score (higher = more potent)": 0.252}
{"sequence": "TTAACCTTGATTTGGAATCTGA", "sensor-assay potency score (higher = more potent)": 0.0155}
{"target": "SLC8A1", "test": "pooled miR-30 sensor sort-seq; sequence = guide strand", "settings": "shRNA"}
{"sequence": "TATCACAACAACATTTCCGAAC", "sensor-assay potency score (higher = more potent)": -0.676}
{"sequence": "TTGTAAAACAGAAGTCTCCTAT", "sensor-assay potency score (higher = more potent)": 0.149}
{"sequence": "TTAATCTTCCTTGTCTCTCCGT", "sensor-assay potency score (higher = more potent)": 0.395}
{"sequence": "TTCTCTAGCATGAACCTTCCTG", "sensor-assay potency score (higher = more potent)": -0.164}
{"sequence": "TTGTCTTGGTGGTCTCTCCATT", "sensor-assay potency score (higher = more potent)": -0.926}
{"sequence": "ATGTTCTCTAGCATGAACCTTC", "sensor-assay potency score (higher = more potent)": -0.822}
{"sequence": "TCTTACAGTAATATGATCCAGT", "sensor-assay potency score (higher = more potent)": 0.348}
{"sequence": "TTGAACATGATGATGCCCCTGG", "sensor-assay potency score (higher = more potent)": 0.652}
{"sequence": "TTTATCTGGATGCTTCTGCTTA", "sensor-assay potency score (higher = more potent)": -0.388}
{"sequence": "TAATCTTCCTTGTCTCTCCGTC", "sensor-assay potency score (higher = more potent)": 0.74}
{"sequence": "TAAAACTGACAGACAATCCCAA", "sensor-assay potency score (higher = more potent)": 0.165}
{"target": "SLC8A3", "test": "pooled miR-30 sensor sort-seq; sequence = guide strand", "settings": "shRNA"}
{"sequence": "TTGATCTTGCGAGTCTCTCCGT", "sensor-assay potency score (higher = more potent)": -0.572}
{"sequence": "TTGTAGTCCACATACATGGTCT", "sensor-assay potency score (higher = more potent)": -0.435}
{"sequence": "TTAAATACTGTGTAAAGTCGGT", "sensor-assay potency score (higher = more potent)": -0.0881}
{"sequence": "TGATCTTGCGAGTCTCTCCGTC", "sensor-assay potency score (higher = more potent)": -0.247}
{"sequence": "TTGATCAGTTTGTCCACCGTAG", "sensor-assay potency score (higher = more potent)": 0.465}
{"sequence": "TATTTGTAGAAGAGCAGTCGTT", "sensor-assay potency score (higher = more potent)": -0.77}
{"sequence": "TTTCTTAATTGTCACCTCCCTC", "sensor-assay potency score (higher = more potent)": -0.959}
{"sequence": "TACAAGAGCACGCTGATGCAGA", "sensor-assay potency score (higher = more potent)": -0.14}
{"sequence": "TTTGTAGTCCACATACATGGTC", "sensor-assay potency score (higher = more potent)": -0.363}
{"sequence": "TTTGTATCTGACTTGATTCAAC", "sensor-assay potency score (higher = more potent)": -0.929}
{"sequence": "TTCTGCTGCATGTTTCTTCAGG", "sensor-assay potency score (higher = more potent)": -0.419}
{"target": "SLC9A10", "test": "pooled miR-30 sensor sort-seq; sequence = guide strand", "settings": "shRNA"}
{"sequence": "TAACATTTCTTTCTTCTTGAAT", "sensor-assay potency score (higher = more potent)": -0.801}
{"sequence": "TTGAAATGTGCAACAAACCGAT", "sensor-assay potency score (higher = more potent)": 0.415}
{"sequence": "TACAGTTGAACTTTGTCCCCAG", "sensor-assay potency score (higher = more potent)": 0.193}
{"sequence": "TTAAGCAGTTTATCTCTCCTAT", "sensor-assay potency score (higher = more potent)": -0.373}
